Binding signal data for eleven sequences are collected here from PMC8384837, “Expanding the binding specificity for RNA recognition by a PUF domain”.

Common to all, as to experiment: yeast three-hybrid, YBZ-1, SC-Leu-His + 0.5 mM 3-AT, 4 days
Common to all, as to conditions: tags: N-Gal4 AD-HA kept; label: inside an RPR1-promoter hybrid RNA with tandem MS2 sites; ssRNA

One experiment concerns the target PUM1 PUF domain R5-FQR (Homo sapiens, UniProt Q14671 828-1176, C1007F;R1008Q;Q1011R). An outline of the steps:
(§1)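 Sequencing with Illumina followed PCR amplification of the repeat regions from transformants grown four days on SC-Leu (input) or SC-Leu-His + 0.5 mM 3-AT (selection). The transformants were strain YBZ-1 with a LexA–MS2 coat fusion and a HIS3 reporter, carrying Pumilio-1 PUF domain libraries and matching RNA elements. The interaction score is the log change in variant frequency from input to selection, computed in log2 with a pseudocount of 1 for absent variants.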

A further experiment has as its target PUM1 PUF domain R4-DWL (Homo sapiens, UniProt Q14671 828-1176, N971D;H972W;Q975L). The essentials:
as §1

The target in a further experiment is PUM1 PUF domain R8-TFN (Homo sapiens, UniProt Q14671 828-1176, N1122T;Y1123F;Q1126N). The essentials: as §1
Another experiment addresses PUM1 PUF domain R8-QWG (Homo sapiens, UniProt Q14671 828-1176, N1122Q;Y1123W;Q1126G). An outline of the steps: as §1
The target in a further experiment is PUM1 PUF domain R7-LFR (Homo sapiens, UniProt Q14671 828-1176, S1079L;N1080F;E1083R). The essentials: as §1
Another experiment concerns the target PUM1 PUF domain R2-GWY (Homo sapiens, UniProt Q14671 828-1176, N899G;Y900W;Q903Y). An outline of the steps: as §1
The next experiment has as its target T1, PUM1 PUF domain R6-NRG (Homo sapiens, UniProt Q14671 828-1176, Y1044R;Q1047G).
T1 sequence: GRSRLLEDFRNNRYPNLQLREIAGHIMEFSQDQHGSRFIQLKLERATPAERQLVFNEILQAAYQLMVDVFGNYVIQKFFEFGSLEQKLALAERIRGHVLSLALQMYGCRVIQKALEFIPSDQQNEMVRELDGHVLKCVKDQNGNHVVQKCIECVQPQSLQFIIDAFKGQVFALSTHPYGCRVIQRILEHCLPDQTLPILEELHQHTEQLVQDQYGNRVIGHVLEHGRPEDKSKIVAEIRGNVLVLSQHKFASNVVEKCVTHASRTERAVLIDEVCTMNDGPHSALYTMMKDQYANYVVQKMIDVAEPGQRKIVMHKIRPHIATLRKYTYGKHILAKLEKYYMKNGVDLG
An outline of the steps: as §1

The target in another experiment is PUM1 PUF domain R4-MLC (Homo sapiens, UniProt Q14671 828-1176, N971M;H972L;Q975C). The essentials:
as §1

For another experiment, the target named is PUM1 PUF domain R5-KHA (Homo sapiens, UniProt Q14671 828-1176, C1007K;R1008H;Q1011A). The essentials:
as §1

A further experiment addresses PUM1 PUF domain R3-LWQ (Homo sapiens, UniProt Q14671 828-1176, C935L;R936W). The essentials:
as §1

Regarding “GGCUAGAACUAGUGGAUCCCCCGGCGCCCGGCGGCUCGAGCCCGGGUAAGUGUUAAUAGUCUGCAUGCCGCCGGGCGCCAUGCCUGCAGGUCGACUCUAGAAAACAUG”, the binding signal in the experiment with PUM1 PUF domain R5-FQR was 3.58 log2 enrichment (interaction score). On to “GGCUAGAACUAGUGGAUCCCCCGGCGCCCGGCGGCUCGAGCCCGGGUAAGUGUACAUAGUCUGCAUGCCGCCGGGCGCCAUGCCUGCAGGUCGACUCUAGAAAACAUG”, for which the binding signal in the experiment with PUM1 PUF domain R4-DWL was 4.62 log2 enrichment (interaction score). With “GGCUAGAACUAGUGGAUCCCCCGGCGCCCGGCGGCUCGAGCCCGGGUAAGCGUAAAUAGUCUGCAUGCCGCCGGGCGCCAUGCCUGCAGGUCGACUCUAGAAAACAUG”, the results for the binding signal with PUM1 PUF domain R8-TFN and with PUM1 PUF domain R8-QWG were 2.95 log2 enrichment (interaction score) and 2.14 log2 enrichment (interaction score), respectively. Turning to “GGCUAGAACUAGUGGAUCCCCCGGCGCCCGGCGGCUCGAGCCCGGGUAAGUUUAAAUAGUCUGCAUGCCGCCGGGCGCCAUGCCUGCAGGUCGACUCUAGAAAACAUG”, the binding signal in the experiment with PUM1 PUF domain R7-LFR was 5.84 log2 enrichment (interaction score). With “GGCUAGAACUAGUGGAUCCCCCGGCGCCCGGCGGCUCGAGCCCGGGUAAGUGUAAAAAGUCUGCAUGCCGCCGGGCGCCAUGCCUGCAGGUCGACUCUAGAAAACAUG”, the binding signal with PUM1 PUF domain R2-GWY was 3.42 log2 enrichment (interaction score). On to “GGCUAGAACUAGUGGAUCCCCCGGCGCCCGGCGGCUCGAGCCCGGGUAAGUGUAUAUAGUCUGCAUGCCGCCGGGCGCCAUGCCUGCAGGUCGACUCUAGAAAACAUG”, for which the binding signal with PUM1 PUF domain R4-DWL is 5.76 log2 enrichment (interaction score). Turning to “GGCUAGAACUAGUGGAUCCCCCGGCGCCCGGCGGCUCGAGCCCGGGUAAGUCUAAAUAGUCUGCAUGCCGCCGGGCGCCAUGCCUGCAGGUCGACUCUAGAAAACAUG”, the binding signal with PUM1 PUF domain R7-LFR was 4.97 log2 enrichment (interaction score).

“GGCUAGAACUAGUGGAUCCCCCGGCGCCCGGCGGCUCGAGCCCGGGUAAGUGUAAAUAGUCUGCAUGCCGCCGGGCGCCAUGCCUGCAGGUCGACUCUAGAAAACAUG”: the binding signal with PUM1 PUF domain R6-NRG was 3.99 log2 enrichment (interaction score); with PUM1 PUF domain R4-DWL, 6.99 log2 enrichment (interaction score); with PUM1 PUF domain R2-GWY, 1.07 log2 enrichment (interaction score); with PUM1 PUF domain R4-MLC it was 2.59 log2 enrichment (interaction score); with PUM1 PUF domain R8-QWG, 2.95 log2 enrichment (interaction score); with PUM1 PUF domain R5-KHA it was 3.94 log2 enrichment (interaction score). Turning to “GGCUAGAACUAGUGGAUCCCCCGGCGCCCGGCGGCUCGAGCCCGGGUAAGUGUAAGUAGUCUGCAUGCCGCCGGGCGCCAUGCCUGCAGGUCGACUCUAGAAAACAUG”, the binding signal with PUM1 PUF domain R3-LWQ is 5.4 log2 enrichment (interaction score). Take “GGCUAGAACUAGUGGAUCCCCCGGCGCCCGGCGGCUCGAGCCCGGGUAAGUGUCAAUAGUCUGCAUGCCGCCGGGCGCCAUGCCUGCAGGUCGACUCUAGAAAACAUG”: the values for the binding signal in the experiment with PUM1 PUF domain R5-FQR and with PUM1 PUF domain R5-KHA were 2.5 log2 enrichment (interaction score) and 6.11 log2 enrichment (interaction score), respectively. Regarding “GGCUAGAACUAGUGGAUCCCCCGGCGCCCGGCGGCUCGAGCCCGGGUAAGUGUAAUUAGUCUGCAUGCCGCCGGGCGCCAUGCCUGCAGGUCGACUCUAGAAAACAUG”, the binding signal with PUM1 PUF domain R3-LWQ was 4.13 log2 enrichment (interaction score).
